Source: PMC7819943, “Rice protein-binding microarrays: a tool to detect cis-acting elements near promoter regions in rice”
In all, about 68,000 sequences were measured (“fluorescence intensity (a.u.)”: median about 9,100, highest 2% from about 16,000 on). The full list was thinned out, with the highest values kept by preference.

What follows are sequences tested against OsWRKY34 (Oryza sativa, UniProt Q0JBA9 1-250) (assay: protein-binding microarray (RPBM); PBS, 2% BSA, 51.3 ng/ul salmon testes DNA, 50 uM zinc acetate, 200 nM TF, 25 C, 1 h; high values mean tight binding). Settings: protein: recombinant; tags: N-terminal polyhistidine and DsRed monomer fusion (pET32a); label: CyDye5-dUTP incorporated in the synthesized complementary strand; 3' TTTTT single-stranded linker to array surface; dsDNA, one strand shown.
OsWRKY34, sequence (Q0JBA9 entry or part of it): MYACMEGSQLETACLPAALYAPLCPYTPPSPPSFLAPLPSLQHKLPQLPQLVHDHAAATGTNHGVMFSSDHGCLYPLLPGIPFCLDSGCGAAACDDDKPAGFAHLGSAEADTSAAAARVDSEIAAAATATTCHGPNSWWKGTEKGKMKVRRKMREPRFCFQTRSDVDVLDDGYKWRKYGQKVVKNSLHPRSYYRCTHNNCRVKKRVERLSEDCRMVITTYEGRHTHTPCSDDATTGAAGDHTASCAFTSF
Procedure, shortened: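 For the binding signal, per-feature fluorescence intensity was read in arbitrary units on an Axon 4000B scanner. Before scanning, a 2% BSA-blocked custom Agilent array made double-stranded with Cy5-dUTP was washed after 1 h at 25 °C with 200 nM protein and 50 µM zinc acetate. The proteins were Ni–NTA-purified transcription factors with N-terminal polyhistidine and DsRed fusions, expressed in E. coli BL21-CodonPlus.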

Sequence | binding signal
GTGGGTTGGGCCAAAGAAAGGTAGGCTGAGTGGAGGGATGCGGAGTCACCTAGTGCAG | 10400 fluorescence intensity (a.u.)
GTGGTGGGTGGTGGCCGCGCTGCTGCGCGGTGGGTCGCATCGGAGTCACCTAGTGCAG | 11400 fluorescence intensity (a.u.)
TTGATTTTGCTCGTGGTGTGTGTTTGTGTTTGGTATGGTTCGGAGTCACCTAGTGCAG | 18400 fluorescence intensity (a.u.)
TTTGTACCCGTTTTCTACTTTTTTTGTTTCATATTATTAACGGAGTCACCTAGTGCAG | 10900 fluorescence intensity (a.u.)
CACCGTTGACTTTTTAGCACATATTTGACCGTTTGTCTTTCGGAGTCACCTAGTGCAG | 39100 fluorescence intensity (a.u.)
TTTCATGCGTTCCAAGTTGTCATTACTCCTTTGTACTCTCCGGAGTCACCTAGTGCAG | 10700 fluorescence intensity (a.u.)
TCTCTTTCTCTCGCTTTCTTTTTGCATAGTTTTCTTCATGCGGAGTCACCTAGTGCAG | 8700 fluorescence intensity (a.u.)
GTCAGGTGGCGGCGGCGGCGGTGGTGGCGGTGGAGGTGGACGGAGTCACCTAGTGCAG | 14400 fluorescence intensity (a.u.)
GCGGCGGTGGGGATGGGGATAGGGCGGCGGCGGCGGATGGCGGAGTCACCTAGTGCAG | 13600 fluorescence intensity (a.u.)
CTGTCGTGTTTCCTCTGATTAGTTCATACAGCATCTGTTACGGAGTCACCTAGTGCAG | 17600 fluorescence intensity (a.u.)
TTTGGGTTGTGCTTAGGTTTCCTTCTCGGGCTTTGTTGTACGGAGTCACCTAGTGCAG | 18700 fluorescence intensity (a.u.)
TGTGGTGTGCTTGAGGTGCTTTTGAGTTTTAAATAGATTACGGAGTCACCTAGTGCAG | 8520 fluorescence intensity (a.u.)
CTGGTGGTCGGTTCAGTCGGGCGGGCGGGCGGGCTCACCGCGGAGTCACCTAGTGCAG | 22800 fluorescence intensity (a.u.)
GATGAGTGGTGATTGGTGAAGATATCTGGTGGTTTTGGGACGGAGTCACCTAGTGCAG | 8630 fluorescence intensity (a.u.)
TGATCTGATCTGACAATTTGGGCGGGCTGTGTTTTATGAACGGAGTCACCTAGTGCAG | 12900 fluorescence intensity (a.u.)
ACTCTCTCTCTCTCTCTGCTTCTTCTTGTGTTGTGCTTGTCGGAGTCACCTAGTGCAG | 9800 fluorescence intensity (a.u.)
ACTTTTAAACCCATGTTTTACCATTCATCTTAATAAAAAACGGAGTCACCTAGTGCAG | 8840 fluorescence intensity (a.u.)
CGCTTTCCTCTCCGGCAACGACCTCGCAGCTGTGGCCACCCGGAGTCACCTAGTGCAG | 18600 fluorescence intensity (a.u.)
ATTTTCTACTCTTTTGGTCCCACTAGTCATAGACTCTTTTCGGAGTCACCTAGTGCAG | 10800 fluorescence intensity (a.u.)
TAGATGACGTCGTTGACTTTTTCTCACATGTTTGACCATTCGGAGTCACCTAGTGCAG | 28800 fluorescence intensity (a.u.)
CTCGCCTCTAGGGTTCCGCCGTTTTCCGCGGCGCGCCACCCGGAGTCACCTAGTGCAG | 9410 fluorescence intensity (a.u.)

Sequence | binding signal
CCTCCTTTTGACTCAGCAAGTCAATTGTGGTCAACCTGCCCGGAGTCACCTAGTGCAG | 8970 fluorescence intensity (a.u.)
TTTCCAACCTGATCGGGTGCTGCCTTTTCATTCTTCCCTCCGGAGTCACCTAGTGCAG | 8430 fluorescence intensity (a.u.)
CTCCTCCCAACTTTCCCCTTTGCTACAGTAGCTCCTTCTTCGGAGTCACCTAGTGCAG | 8100 fluorescence intensity (a.u.)
AAGCCAACCCAACCCGCACCTTCTCGCTGCTTCTACTACTCGGAGTCACCTAGTGCAG | 13100 fluorescence intensity (a.u.)
CTCTCTCCAATCTCCATCTCTCTGTCTGATTTGTAATCTTCGGAGTCACCTAGTGCAG | 16500 fluorescence intensity (a.u.)
TATTTTTTGGTTGTCCTTTGTTTTTTTAAAAAATATTTGTCGGAGTCACCTAGTGCAG | 8170 fluorescence intensity (a.u.)
AGGGAGAGTGTGGGTGCGTGGGGCATATGGTGGTGCGGTGCGGAGTCACCTAGTGCAG | 9950 fluorescence intensity (a.u.)
GAACACGATGACATCGGATCGGGTCGGTTTCTCTCTTGCTCGGAGTCACCTAGTGCAG | 9010 fluorescence intensity (a.u.)
GGGAGAGGGGTGTGGGGCGGAGAGGGAGAGGGAGATGGGACGGAGTCACCTAGTGCAG | 9680 fluorescence intensity (a.u.)
AGCCATCTATCACCATGGCTGAAGCCATGTTATATATATCCGGAGTCACCTAGTGCAG | 8560 fluorescence intensity (a.u.)
ATTATATGCTAATTACTTTCTCGTTTTACGTACACCAACTCGGAGTCACCTAGTGCAG | 8420 fluorescence intensity (a.u.)
ATGAACTTAGTTGTTTTTTTTTGGGTTTTACTTGCATAATCGGAGTCACCTAGTGCAG | 8220 fluorescence intensity (a.u.)
TAGTTTTCTCATGTTCATCAATTTAAATACCTAACAATACCGGAGTCACCTAGTGCAG | 8180 fluorescence intensity (a.u.)
GTCTGTGAATGTTTTATTTGCCTTGTCTGAACTATCTTTACGGAGTCACCTAGTGCAG | 11400 fluorescence intensity (a.u.)
CTCCTGACTCCTCCTCGGTTCCTCTTCCTCTCGAGCCCTTCGGAGTCACCTAGTGCAG | 9950 fluorescence intensity (a.u.)
GGTCTGGTTTTATCGGTTTATATGTGTGTGTTTTTTTTGTCGGAGTCACCTAGTGCAG | 33500 fluorescence intensity (a.u.)
GATGTCTCTCTTTTTTTTTTTGGTTTGGGTTGTCACTTTTCGGAGTCACCTAGTGCAG | 9400 fluorescence intensity (a.u.)
GCCGCCACCGCAACCTACCGCCGCCGCGGCAAGCCCAAGCCGGAGTCACCTAGTGCAG | 8960 fluorescence intensity (a.u.)
AGACTATCATCTTGAGCTTATTCTTCCATTTGCTCCATCTCGGAGTCACCTAGTGCAG | 8950 fluorescence intensity (a.u.)
TATACTCCCTCCATTTCAAAATGTTTGACACCGTTGACTTCGGAGTCACCTAGTGCAG | 9590 fluorescence intensity (a.u.)
TTCTTGTTTTCGTGGATCATCATCAACCTCAATAGAAACGCGGAGTCACCTAGTGCAG | 8410 fluorescence intensity (a.u.)
